The chains are these.
T1: UNK ZnF1-3 (human, UniProt Q9C0B0 31-174)
T1 sequence: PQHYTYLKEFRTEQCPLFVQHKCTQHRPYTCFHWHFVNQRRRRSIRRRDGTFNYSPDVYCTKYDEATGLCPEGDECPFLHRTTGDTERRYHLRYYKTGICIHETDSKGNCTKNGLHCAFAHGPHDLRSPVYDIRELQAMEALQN

B1: 31895827_31897285_3242_CDS_ENSMUSG00000042323_ENSMUST00000112095|mouse|control|control (ssRNA)
RNA: GGGAGUUCUACAGUCCGACGAUCCCAACAGCCGUACAACCAUUUUUCACCAGCUGAAUCCUCCCACAGUCUCUCAAUACACACUAUAUGUGGUUGUAGAUUGGCCUCCGCAGGUUCAACAUAGACAUAAUCUCCGACAUGAUACAACAGAGGAUUGAGCAUCA
B2: chr14:76906223:76906224:+_ENSMUSG00000022010_ENSMUST00000022587|mus_mus|FALSE|FALSE (ssRNA)
RNA: GGGAGUUCUACAGUCCGACGAUCCACUUCCUCCCUCACCGCAUACAUCAAAUGGCUUUUCACCAGAUCCAUAGCUUGCUCUAUUUUGUUGUCGAUAGCUACCACACUUGCACCAGAGCUAUUGUCAAGUCUCACGGAAGCGUUCAACAGAGGAUUGAGCAUCA
B3: chr1:109605425:109605426:-_ENSG00000197780_ENST00000461096|hu_mus|FALSE|FALSE (ssRNA)
RNA: GGGAGUUCUACAGUCCGACGAUCUUUAAUCAACUCUCCGUUCUCACAAUUAAAGUACUUACAUUUCCGUCACUAGAGCACAGCCAGAAACACCUGGGCUGGCAUCGGCUCUUUAAGCCCUGCCGUUCCCACUACUGAGGCAUUCAACAGAGGAUUGAGCAUCA
B4: chr14:76904430:76904431:+_ENSMUSG00000022010_ENSMUST00000022587|mus_mus|mus_mus_mus_hu_True|58_108 (ssRNA)
RNA: GGGAGUUCUACAGUCCGACGAUCUGCUGGAAAAAAAACCCUCGUGGAAAAAAAGAGGGAACACCAGCAGCCUUGUACAAACUAGAUAAAAUCUUCUGGCUUUCCGCAGCCCAGGGAGAAACAGAAAACGGCAGCCCUAAUUUACAACAGAGGAUUGAGCAUCA
B5: chr5:143665338:143665339:-_ENSMUSG00000029580_ENSMUST00000100497|mus_hu|FALSE|FALSE (ssRNA)
RNA: GGGAGUUCUACAGUCCGACGAUCCACCUUCACCGUUCCAGUUUUUAAAUCCUGAGUCAAGCCAAAAAAAAAAAAAAAACCAAAACAAAACAAAAAAAACAAAUAAAGCCAUGCCAAUCUCAUCUUGUUUUCUGCGCAAGUUAGCAACAGAGGAUUGAGCAUCA
B6: chr9:108650075:108650076:+_ENSMUSG00000032601_ENSMUST00000035220|mus_mus|FALSE|FALSE (ssRNA)
RNA: GGGAGUUCUACAGUCCGACGAUCAGCAAUUUGUUUAUGUAAACAGCACAGAGGUUAAACAAAACAAAACAAAACAAAAACCUACUAAAUACAAACAACAAAAACCCUAACCCAGAUAACCUUUCCUGGCUACUACUGGAAAGACAACAGAGGAUUGAGCAUCA
B7: 55618536_55618656_2401_CDS_ENSG00000126787_ENST00000247191|human|control|control (ssRNA)
RNA: GGGAGUUCUACAGUCCGACGAUCAACAUCUGAAAUUCCUUCUUUUUUGUUAGUAUUAAUAUCAUCUGCUACUCCACCAGCAAGAAGAGGCAAACUCAUUCUCUCACUGGAUAAACAAUCCACCUUCAAGUCUGUCUUAUUUACCAACAGAGGAUUGAGCAUCA
B8: chr3:124025330:124025331:+_ENSMUSG00000044528_ENSMUST00000058994|mus_mus|FALSE|FALSE (ssRNA)
RNA: GGGAGUUCUACAGUCCGACGAUCGUUUAAUCUUAAUUCCCACCACCACUCAUACCGCUGCCAACCCUUAAAAACACAUUAGACAAUAACAAUAGCAAUAUUUAAAAAAGCACGACCCGUUCUGAAAAACAGAAACUCUCUAGCCAACAGAGGAUUGAGCAUCA
B9: 77377103_77377223_5427_3pUTR_ENSG00000048649_ENST00000308488|human|control|control (ssRNA)
RNA: GGGAGUUCUACAGUCCGACGAUCUACAGUCCACCCAGGCCUUAAGAAAGACCACAUUCAUUUCACUAAUAACUCUCCAUCAGACACAAUAUAUUUGAGGCCACCUUAUUACCACUGCAUAAAGCUUAUUUAAAAAAAUUUGUUCAACAGAGGAUUGAGCAUCA
B10: chr2:32530853:32530854:+_ENSG00000119820_ENST00000437765|hu_mus|FALSE|FALSE (ssRNA)
RNA: GGGAGUUCUACAGUCCGACGAUCUUCAGAAUUCUGACCAAAAAAAAGAAAAAAAAAUCCCAGAUAACUGCAAUUACUUAAAUACAAAAAAUAUUGUUUUAAAAAGACUUUAAGCCUGCCUCUCUAUCUGGAAUGUAUAAAAUUCAACAGAGGAUUGAGCAUCA
B11: 39249924_39250044_1625_CDS_ENSG00000115904_ENST00000402219|human|control|control (ssRNA)
RNA: GGGAGUUCUACAGUCCGACGAUCACUCCGGUACUGUAAAGAUAUCAAUGCUGCCAUCCAAUUGUUUUUCUCUUCAGCUGACUUGGCAGAAAAUAUAACACUAUUUUCAUCUUUUAAAAUUAUUUCAAAAGCAUGCUUGUAUUCCAACAGAGGAUUGAGCAUCA
B12: chr1:71529667:71529668:-_ENSG00000132485_ENST00000254821|hu_hu|FALSE|FALSE (ssRNA)
RNA: GGGAGUUCUACAGUCCGACGAUCUUGUCACUGGAAAUACUGUUAAGAGAAACCUUUUUAUUUUUUAAACCAGAAAACAAACUAAAGCUCAUGUGACCAGAUUUUAAUUUUGAGAAAUAAACUCCAAAAGCAUUUUAAGCCAUACAACAGAGGAUUGAGCAUCA
B13: 24817595_24818005_4380_CDS_ENSG00000090905_ENST00000315183|human|control|control (ssRNA)
RNA: GGGAGUUCUACAGUCCGACGAUCCUGAUGGAGUGGCUGCUGCUGAGAUGGUGGAGUCUGCUGCUUCACCAACAGGUUUGGAUCAAGUUGACGAGAUUGUUGCAUCAUUUGCUGCUGCACACUAAGAGGUCGACCCUGCUGGUCCAACAGAGGAUUGAGCAUCA
B14: chr10:33190432:33190433:-_ENSG00000150093_ENST00000302278|hu_mus|hu_hu_hu_mus_True|1_48 (ssRNA)
RNA: GGGAGUUCUACAGUCCGACGAUCUACAUUUUCCAAACCUGCAUGUGAAUAAAACCCUGGCCACAGAGCCCCAAAACUACCCUACUGUGACUAUGGAGCUGCUGCUGUGAGCUUGGUGUUGCAAAAUCCGCCUGAGUCAGUACUCAACAGAGGAUUGAGCAUCA

Whole data set: some 24,000 sequences, median “enrichment r” near 0.99, cut for the highest 2% near 3.7. The sample as a whole holds a higher share of the highest values than the screen did.

The test deals with T1, UNK ZnF1-3. The experiment in a line: nsRBNS (natural sequence RNA bind-n-seq); RBNS binding buffer (assumed for nsRBNS): 25 mM Tris pH 7.5, 150 mM KCl, 3 mM MgCl2, 0.01% Triton X-100, 500 ug/ml BSA, 20 U/ml SUPERase-In, 4 C; UNK is unkempt and MSI1 is Musashi-1; names of the RNAs are library labels; protein concentration not given here; high values mean tight binding.
B1 came in with a binding signal of 1.01 enrichment R.

Molecule B2 came in with a binding signal of 1.04 enrichment R.

Turning to B3, the binding signal came out at 0.922 enrichment R.

B4 yielded a binding signal of 2 enrichment R.

B5: the binding signal was determined as 2.75 enrichment R.

On to B6, for which the binding signal is 4.03 enrichment R.

B7 returned a binding signal of 1.29 enrichment R.

For B8, the binding signal is 4.17 enrichment R.

As to B9, the binding signal amounted to 3.78 enrichment R.

The molecule B10 came in with a binding signal of 4.78 enrichment R.

In turn, B11 returned a binding signal of 1.14 enrichment R.

B12 registered a binding signal of 1.66 enrichment R.

For B13, the binding signal turned out to be 0.736 enrichment R.

B14 registered a binding signal of 1.02 enrichment R.
